Out of some 39,000 compounds screened, about 3,300 (8.5%) were called active. The full list was thinned out, with actives kept by preference.
tested on: HepG2; assay: cytotoxicity call (relative viability < 0.9); conditions: 10 µM

Row | SMILES | cytotoxicity call
1 | Cc1noc(C)c1NC(=O)N(C)C[C@@H]1Oc2c(NS(=O)(=O)c3ccccc3)cccc2C(=O)N([C@@H](C)CO)C[C@@H]1C | inactive
2 | CCC(=O)N[C@@H]1CC[C@@H](CC(=O)OC)O[C@H]1CO | inactive
3 | C[C@H]1CN([C@@H](C)CO)C(=O)Cc2cc(NC(=O)CCC(F)(F)F)ccc2O[C@@H]1CN(C)S(C)(=O)=O | inactive
4 | C[C@@H]1CN([C@@H](C)CO)C(=O)c2cc(C#Cc3cccc(F)c3)cnc2O[C@H]1CN(C)Cc1ccccn1 | inactive
5 | C[C@@H]1CN([C@H](C)CO)S(=O)(=O)c2ccc(C#CCN(C)C)cc2O[C@H]1CN(C)Cc1ccc(F)cc1 | active
6 | O=C(C1=C[C@H](c2csc3ccccc23)C[C@H](OCc2ccc(CO)cc2)O1)N1CCN(Cc2ccccc2)CC1 | inactive
7 | COc1ccc2c3c([nH]c2c1)[C@@H](CO)N(Cc1ccc(cc1)Cl)C[C@]13CN(CCc2ccccc2)C1 | active
8 | COc1ccc(NC(=O)N(C)C[C@H]2Oc3ccc(NS(=O)(=O)c4cn(C)cn4)cc3CC(=O)N([C@@H](C)CO)C[C@@H]2C)cc1 | inactive
9 | C[C@@H]1CN([C@@H](C)CO)C(=O)c2cccc(NS(=O)(=O)c3ccc(F)cc3)c2O[C@H]1CN(C)Cc1ccc(-c2ccccc2)cc1 | inactive
10 | C[C@@H]1CN([C@@H](C)CO)C(=O)c2cc(C#C[C@@H](C)O)cnc2O[C@H]1CN(C)C(=O)CN1CCOCC1 | inactive
11 | C[C@@H]1CN([C@@H](C)CO)C(=O)Cc2cc(NC(=O)Cn3cnnn3)ccc2O[C@@H]1CN(C)S(=O)(=O)c1cn(C)cn1 | inactive
12 | C[C@H](CO)N1C[C@H](C)[C@@H](CN(C)C(=O)C2CCOCC2)Oc2cc(C#Cc3ccncc3)ccc2S1(=O)=O | inactive
13 | C[C@H](CO)N1C[C@H](C)[C@H](CN(C)Cc2cccc(C(F)(F)F)c2)Oc2ncc(-c3ccc(F)cc3)cc2C1=O | inactive
14 | C[C@H]1CN([C@@H](C)CO)C(=O)Cc2cc(NC(=O)Nc3cccc4ccccc34)ccc2O[C@H]1CN(C)Cc1ccncc1 | inactive
15 | C[C@@H]1CN([C@H](C)CO)C(=O)Cc2cc(NC(=O)Nc3ccc(C(F)(F)F)cc3)ccc2O[C@H]1CN(C)Cc1ccc(C(=O)O)cc1 | inactive
16 | C[C@H]1CN([C@@H](C)CO)C(=O)c2cc(NC(=O)Cc3ccccc3)ccc2O[C@@H]1CN(C)S(=O)(=O)c1cn(C)cn1 | inactive
17 | C[C@@H]1CN([C@@H](C)CO)C(=O)c2cc(NC(=O)Nc3ccc4c(c3)OCO4)ccc2O[C@@H](C)CCCCO[C@@H]1CN(C)S(=O)(=O)c1ccccc1 | inactive
18 | Cc1noc(C)c1S(=O)(=O)Nc1ccc2c(c1)C(=O)N([C@H](C)CO)C[C@@H](C)[C@H](CN(C)CC1CCCCC1)OCCCC[C@@H](C)O2 | inactive
19 | CC(C)NC(=O)N(C)C[C@H]1Oc2c(NC(=O)Nc3ccc4c(c3)OCO4)cccc2C(=O)N([C@@H](C)CO)C[C@H]1C | inactive
20 | COc1ccc(NC(=O)Nc2ccc3c(c2)CC(=O)N([C@@H](C)CO)C[C@H](C)[C@H](CN(C)Cc2ccc(-c4ccccc4)cc2)O3)cc1 | active
21 | CNC(=O)C(=O)NC[C@H]1CCCN1S(=O)(=O)c1cccs1 | inactive
